Bioassay records as filed in PubChem.
Pol III holo inh: DNA polymerase III holoenzyme inhibition. reconstituted DNA polymerase III holoenzyme replication, biochemical. Potency, µM (doses to about 57.1 µM). 0.25% of 71,000 active
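Reconstituted *E. coli* holoenzyme (0.35 nM Pol III, 1 nM beta, 154 nM SSB, 2 nM primase) was preincubated with compound for 15 min at RT. Synthesis on 1.4 nM ssM13Gori ran 35 min, then was stopped with PicoGreen/EDTA and read as dsDNA fluorescence.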
Tau fil binding: binds recombinant human tau filaments; P10636; recombinant tau filaments, thioflavin S fluorescence, 15 h; filaments grown with octadecylsulfate alongside compound; Potency, µM (doses to about 57.1 µM); 2% of 71,000 active;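 also: actives lower thioflavin S fluorescence by blocking filaments or displacing dye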
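His-tagged recombinant human tau (exons 2, 3 and 10 included), 1 uM, was induced to fibrillize by 30 uM sodium octadecylsulfate with compound present. After 15 h at 37 C, thioflavine S fluorescence (ex 450, em 510 nm) was read.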
Hsp90 Hop PPI: changes Hsp90-Hop TPR2A binding signal, up or down; 0.44% of 71,000 active; AID 595; Potency, µM (highest dose often 57 µM); AlphaScreen TPR2A-His6 binding biotin-Hsp90 C-terminal peptide; active = well fitted curve in either direction with a large enough effect; inconclusive = small, poorly fitted or top-dose-only effect, or another doubt
TSHR agonist: agonists of human thyroid stimulating hormone receptor | P16473 | AID 926 | 0.48% of 73,000 active | Potency, µM (doses to about 57.1 µM), actives largely listed as activators | HEK293-CNG-TSHR cells (CNG channel as cAMP sensor), membrane potential dye, cAMP; active = well fitted activation curve with a large enough effect in the main read-out, with a control signal flat, not every such curve was filed as active; inconclusive = small, poorly fitted or top-dose-only effect, or a change in a side signal; inactive = no such curve, though single readings can be large or run the other way; reference of the percent scale not stated here;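 also: the control signal comes from parental cells without the receptor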
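HEK 293 cells stably expressing TSHR and a modified CNG channel, with CNG-only parental cells as counterscreen, were preloaded 60 min at room temperature with membrane potential dye containing 100 uM RO 20-1724. Compound exposure was 30 min, and depolarization was read as fluorescence at 590 nm.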
HEK293 cAMP cs: counter-screen for TSHR agonists: cAMP increase in parental HEK293; parental HEK293 CNG cAMP sensor, membrane potential fluorescence; Potency, µM (top dose mostly 57.1 µM), usual class: activators; 2.5% of 73,000 active; AID 938; also: nearly all actives have a fitted effect of over 55% in size
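Parental HEK 293 cells stably expressing a cAMP-gated CNG channel were loaded with membrane potential dye containing 100 uM RO 20-1724 for 60 min. Compound added for 30 min; depolarization read as fluorescence intensity at 590 nm.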
Numbers stand for hits; i = inactive; ? = inconclusive; nt = no result shown; ! = not active in a repeat; [ ] = remark or other dose. Compounds with a hit are over-represented: about 5.1% of the library has one in this group of screens. Unless noted, calls follow the shape of the dose curve; as a rule, active = well fitted curve in the direction sought with a large enough effect; inconclusive = small, poorly fitted or top-dose-only effect, or another doubt; inactive = no such curve, though single readings can be large; an effect the other way counts as inactive or inconclusive.

SMILES	Pol III holo inh	Tau fil binding	Hsp90 Hop PPI	TSHR agonist	HEK293 cAMP cs
Cc1ccc(OC[C@H](O)[C@H](C)NC(C)C)c2c1CCC2	i	?	i	?	40µM!
CC(=O)c1cccc(NC(=O)C2CCN(S(=O)(=O)c3ccc(C)cc3)CC2)c1	i	i	i	i	i
COC(=O)[C@@]1(Cc2ccccc2)[C@H]2c3cc(C(=O)N4CCCC4)n(Cc4ccccc4)c3C[C@H]2CN1C(=O)c1ccccc1	i	i	i	?	1.3µM
COc1ccccc1CN1CCC2(CC1)CCN(C(=O)c1csnn1)CC2	i	i	i	i	i
COc1ccccc1C(c1nnnn1C(C)(C)C)N1CCCCCC1 (stereo not drawn)	i	i	i	i	i
CCOC(=O)c1ccc2ncc(C(=O)OCC)c(NCc3ccco3)c2c1	i	i	i	?	25µM
COc1ccc(OC)c(Nc2cc(-c3ccccc3)nc(N)n2)c1	i	16µM	i	?	?
COc1ccccc1CNCCCCCCNCCCCCCCCNCCCCCCNCc1ccccc1OC	i	i	i	nt	i
CC1(C)Oc2ccc(C(=O)N3CCCCC3)cc2N(CC(=O)NCc2ccccc2)C1=O	i	i	i	?	?
O=C1c2ccccc2C(Nc2ccc3c(c2)OCO3)N1Cc1ccc2c(c1)OCO2 (stereo not drawn)	i	10µM	i[2.3 µM]	?	?
COc1ccccc1CN1CCCC2(CCN(S(C)(=O)=O)CC2)C1	i	i	i	i	i
CCc1cc2ccccc2nc1SCC(=O)Nc1cc(C)on1	i	i	i	?	25µM
CNC(=O)[C@H](C)[C@H]1C[C@]1(C)[C@H](NC(=O)OCc1ccccc1)c1ccccc1	i	i	i	?	6.3µM
CC(C)Oc1ccc(C2c3c(oc4ccccc4c3=O)C(=O)N2CCCN2CCOCC2)cc1 (stereo not drawn)	i	16µM	i	i	i
COCCOC(=O)C1=C(C)N=C2SCCC(=O)N2C1c1cc(Br)ccc1OC (stereo not drawn)	i	i	i	i	i
CC1Cc2ccccc2N1S(=O)(=O)c1cccc2nsnc12 (stereo not drawn)	i	25µM	i	?	?
CSc1nc(N(CCO)CCO)c2sc3nc(-c4ccco4)c4c(c3c2n1)CCC4	i	i	i	?	25µM
Oc1c(C(O)(c2ccccc2)c2ccc3ccccc3c2O)ccc2ccccc12	i[11.4 µM]	1.3µM	?	i[11.4 µM]	i[11.4 µM]
COc1ccc(OC)c(Nc2cc(C)nc3ccccc23)c1	i	i	i	?	?
Cc1cc(Cn2cnc3c2C[C@@H](C(=O)O)N(C(=O)C(c2ccccc2)c2ccccc2)C3)ccc1N(C)C	i	i	i	i	i
O=S(=O)(c1cccc(C(F)(F)F)c1)N1c2ccccc2-n2cccc2[C@H]1c1cccnc1	i[11.4 µM]	i[11.4 µM]	i[11 µM]	?	?
Cc1cc(=O)[nH]c(SCCOc2ccc(OC(C)C)cc2)n1	i	i	i	i	i
Cc1n[nH]c(C)c1S(=O)(=O)N1CCCC(C(=O)NC2CCCCC2)C1 (stereo not drawn)	i	i	i[2.3 µM]	?	10µM
O=C(CSc1nc(Nc2ccccc2)nc(N2CCOCC2)n1)Nc1ccc2c(c1)OCCO2	i	i	i	25.1µM	i
CNC(=O)[C@H](C)[C@@H]1C[C@@]1(C)[C@@H](NC(=O)OCc1ccccc1)c1ccccc1	i	i	i	i	i
SMILES	Pol III holo inh	Tau fil binding	Hsp90 Hop PPI	TSHR agonist	HEK293 cAMP cs
CC1CCCC(C)N1C(=O)c1cc(-c2cccs2)on1 (stereo not drawn)	i	i	i	20µM	i
NNC(=O)CS(=O)(=O)Nc1ncccn1	i[11.4 µM]	i[11.4 µM]	i[11 µM]	i[11.4 µM]	i[11.4 µM]
CCC(C)(C)n1nnnc1C(c1ccc(C)cc1)N1CCCC1 (stereo not drawn)	i	i	i	?	25µM
Cn1cc(-c2nc3cncnc3n(Cc3ccccc3Cl)c2=O)c2ccccc21	i	i	i	i	i
COC(=O)[C@@]1(Cc2ccccc2)[C@H]2c3cc(C(=O)N4CCCC4)n(Cc4ccc(O)c(OC)c4)c3C[C@H]2CN1C(=O)c1ccccc1	i	i	i	?	1µM
Cc1c(N=C/C=C2\N(C)c3ccccc3C2(C)C)c(=O)n(-c2ccccc2)n1C	i	1µM	i	i	i
COc1ccc2nc(C)cc(N3CC(C)OC(C)C3)c2c1 (stereo not drawn)	i	i	i	?	16µM
C[C@@H](C(=O)N[C@@H](CO)Cc1ccccc1)[C@@H]1C[C@@]1(C)[C@@H](NC(=O)OCc1ccccc1)c1ccccc1	i	i	i	i	i
COc1ccc(CCNC2=NCCS2)cc1	i	i	i	?	?
Nc1nc2ccccc2[nH]1	i	i	i	i	i
C[C@@H](CN(C)C)CN1c2ccccc2CCc2ccccc21	i	i	i	i	i
CN(C)c1ccnc(-c2ccccc2C(F)(F)F)n1	i	i	i	?	?
